The sample as a whole holds a higher share of hits than the screen did.
Tb PYK inh: qHTS of Trypanosoma Brucei Inhibitors; actives 0.12% (n = 410,000); pyruvate kinase (Trypanosoma brucei), Q57TT1; Potency, µM (doses to about 76.8 µM), without a hit: at the highest dose activity, negative = inhibition, most hits filed as inhibitors; TbPYK enzyme, Kinase-Glo Plus ATP luminescence, 45 min; note: potency is the fitted concentration of half-maximal effect; % is set by controls: 0 for no effect and ±100 for the full control effect; nearly all actives have a fitted effect of over 50% in size
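Luminescence from Kinase-Glo Plus, added after a 45-minute room-temperature reaction, served as the end-point read-out. The enzyme and substrate were preincubated with compound before ADP (130 uM final) initiated turnover. Concentration-effect curves came from normalized qHTS data.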
RE007 growth inh: qHTS Assay for Inhibitors of the HIV-1 protein Vpr | S. pombe RE007 Vpr strain, BacTiter-Glo ATP luminescence, 24 h | Potency, µM (series often up to 92.2 µM), for inactives: at the highest dose activity change, negative = less growth, actives largely listed as inhibitors | actives 0.21% (n = 360,000) | AID 651644, 2012; active = well fitted falling curve with a large enough effect; inconclusive = small, poorly fitted or top-dose-only effect; inactive = no such curve, though single readings can be large or run the other way; note: potency is the fitted concentration of half-maximal effect; % is set by controls: 0 for no effect and ±100 for the full control effect; nearly all actives have a fitted effect of over 50% in size
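Fission yeast RE007 carrying one integrated HIV-1 vpr copy, seeded at OD 0.01 in PMG+AL medium with 23 nL pinned compound. Grown 24 h at 30 degrees; viability read by BacTiter-Glo luminescence after 5 min.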
Giardia FBPA inh-1: qHTS Assay for Inhibitors of Fructose-1,6-bisphosphate Aldolase from Giardia Lamblia | actives 0.71% (n = 290,000) | AID 2451, 2010 | Potency, µM (top dose mostly 59.6 µM), for inactives: at the top dose activity, negative = inhibition, hits mostly inhibitors | purified Giardia FBPA; note: potency is the fitted concentration of half-maximal effect; % is set by controls: 0 for no effect and ±100 for the full control effect; nearly all actives have a fitted effect of over 55% in size
Target sequence (A8B2U2 whole entry, looked up): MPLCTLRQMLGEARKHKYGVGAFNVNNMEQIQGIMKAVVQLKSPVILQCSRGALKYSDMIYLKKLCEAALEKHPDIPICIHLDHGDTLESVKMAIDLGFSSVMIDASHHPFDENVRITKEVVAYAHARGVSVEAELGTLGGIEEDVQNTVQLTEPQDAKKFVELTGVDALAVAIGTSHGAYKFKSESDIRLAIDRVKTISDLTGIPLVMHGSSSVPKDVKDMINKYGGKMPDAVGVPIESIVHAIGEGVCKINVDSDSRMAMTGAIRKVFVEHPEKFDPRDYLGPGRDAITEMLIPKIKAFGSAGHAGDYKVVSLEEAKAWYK
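40 nM FBPA preincubated 10 min at RT with compound (up to 57.5 uM final), then substrate plus GAPDH/TPI/NAD/arsenate coupling and diaphorase/resazurin added. Fluorescence read after 20 min at RT, 525/598 nm.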
LmPK inh: qHTS Assay for Inhibitors of Leishmania Mexicana Pyruvate Kinase (LmPK) | Q27686 | purified LmPK, Kinase-Glo ATP luminescence, 1 h | Potency, µM (titrated, usually from 57.5 µM), for inactives: at the highest dose activity change, negative = inhibition, hits mostly inhibitors | actives 0.37% (n = 290,000); note: potency is the fitted concentration of half-maximal effect; % is set by controls: 0 for no effect and ±100 for the full control effect
Target sequence (Q27686 whole entry, looked up): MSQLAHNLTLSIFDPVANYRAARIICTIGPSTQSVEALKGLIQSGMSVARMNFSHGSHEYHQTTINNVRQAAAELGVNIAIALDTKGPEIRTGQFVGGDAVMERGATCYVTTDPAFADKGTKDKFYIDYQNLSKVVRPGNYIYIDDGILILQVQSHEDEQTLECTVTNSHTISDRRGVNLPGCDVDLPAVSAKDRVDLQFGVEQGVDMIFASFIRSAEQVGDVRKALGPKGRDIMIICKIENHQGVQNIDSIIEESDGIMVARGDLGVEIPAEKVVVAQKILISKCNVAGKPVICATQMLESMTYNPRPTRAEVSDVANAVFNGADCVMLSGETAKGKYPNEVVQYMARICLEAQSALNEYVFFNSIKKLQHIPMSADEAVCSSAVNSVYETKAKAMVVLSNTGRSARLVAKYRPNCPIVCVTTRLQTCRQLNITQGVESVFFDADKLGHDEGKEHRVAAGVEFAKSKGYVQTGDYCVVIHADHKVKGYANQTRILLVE
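Purified LmPK (0.1 nM) converted ADP (0.1 mM) to ATP with PEP (0.5 mM) in imidazole buffer pH 7.2 with KCl and MgCl2, 1 h at room temperature. ATP was read by Kinase-Glo luminescence; data normalized to uninhibited and no-enzyme controls.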
CHX counter: Cycloheximide Counterscreen for Small Molecule Inhibitors of Shiga Toxin. cell reporter, cycloheximide protein synthesis inhibition counterscreen. max response, %. actives 12% (n = 300,000). AID 2314, 2010; in the data active = max response mostly above about 13%, no sharp cut-off; inactive = mostly below about 14%; note: read at 38.3 µM for the half of the compounds with a filed dose; 0% is about no effect
Shiga toxin inh: A qHTS for Small Molecule Inhibitors of Shiga Toxin; Vero cells, Shiga toxin protein synthesis inhibition reporter; inhibition, % at 38.7 µM; actives 9.2% (n = 290,000); AID 2315, 2010; in the data active = inhibition mostly above about 28%, no sharp cut-off; inactive = mostly below about 43%; note: 0% is about no effect
Giardia growth: qHTS Assay for Inhibitors of Fructose-1,6-bisphosphate Aldolase from Giardia Lamblia: Giardia lamblia growth inhibition; Giardia lamblia trophozoite growth inhibition; Potency, µM (titrated, usually from 57.5 µM), for the others: top-dose activity change, negative = inhibition, hits mostly inhibitors; shares compounds with Giardia FBPA inh-1; actives 5% (n = 1,500);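 note: potency is the fitted concentration of half-maximal effect; trophozoites exposed to compound for 48 h at 37 °C; % is set by controls: 0 for no effect and ±100 for the full control effect; nearly all actives have a fitted effect of over 70% in size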
Mammalian tox: qHTS Assay for Inhibitors of Fructose-1,6-bisphosphate Aldolase from Giardia Lamblia: Mammalian cellular toxicity; mammalian cell viability counter-screen, qHTS; Potency, µM (titrated, usually from 57.5 µM), for inactives: top-dose viability change, negative = toxicity, actives largely listed as inhibitors; AID 2786, 2010; actives 4% (n = 1,500); shares compounds with Giardia FBPA inh-1;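 note: Chinese hamster ovary cells used as mammalian cytotoxicity surrogate; viability measured as cellular ATP by luminescence; potency is the fitted concentration of half-maximal effect; compound exposure lasted 48 h before reading; % is set by controls: 0 for no effect and ±100 for the full control effect; nearly all actives have a fitted effect of over 60% in size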
Giardia FBPA inh-2: qHTS Assay for Inhibitors of Fructose-1,6-bisphosphate Aldolase from Giardia Lamblia: Primary screen confirmation | purified Giardia aldolase enzyme activity, qHTS | actives 5% (n = 1,500) | shares compounds with Giardia FBPA inh-1 | Potency, µM (series often up to 57.5 µM), for inactives: at the top dose activity change, negative = inhibition, most hits filed as inhibitors; note: potency is the fitted concentration of half-maximal effect; % is set by controls: 0 for no effect and ±100 for the full control effect; nearly all actives have a fitted effect of over 45% in size
Rabbit FBPA inh: qHTS Assay for Inhibitors of Fructose-1,6-bisphosphate Aldolase from Giardia Lamblia: Rabbit FBPA Selectivity; actives 4% (n = 1,500); shares compounds with Giardia FBPA inh-1; AID 2794, 2010; Potency, µM (doses to about 57.5 µM), inactives show at the top dose activity, negative = inhibition, actives largely listed as inhibitors; Rabbit muscle FBPA enzyme inhibition, selectivity counter-screen; note: potency is the fitted concentration of half-maximal effect; % is set by controls: 0 for no effect and ±100 for the full control effect; nearly all actives have a fitted effect of over 60% in size
GAPDH coupling: qHTS Assay for Inhibitors of Fructose-1,6-bisphosphate Aldolase from Giardia Lamblia: Coupling assay counterscreen confirmation. actives 6% (n = 1,500). GAPDH coupling enzyme counterscreen, biochemical, qHTS. shares compounds with Giardia FBPA inh-1. Potency, µM (doses to about 57.5 µM), without a hit: at the top dose activity change, negative = inhibition, most hits filed as inhibitors. AID 2795, 2010; note: potency is the fitted concentration of half-maximal effect; % is set by controls: 0 for no effect and ±100 for the full control effect; nearly all actives have a fitted effect of over 55% in size
Active calls of the source: *; ? = inconclusive; / = no result shown; [ ] = another dose, or the depositor's remark. Unless noted, calls come from the whole dose curve; as a rule, active = well fitted curve in the direction sought with a large enough effect; inconclusive = small, poorly fitted or top-dose-only effect, or another doubt; inactive = no such curve, though single readings can be large; an effect the other way counts as inactive or inconclusive.

SMILES	Tb PYK inh	RE007 growth inh	Giardia FBPA inh-1	LmPK inh	CHX counter	Shiga toxin inh	Giardia growth	Mammalian tox	Giardia FBPA inh-2	Rabbit FBPA inh	GAPDH coupling
O=C(NN1C(=O)/C(=C/c2ccc(O)c(O)c2)SC1=S)c1ccccc1	?	-24%	14µM*	-17%	-3	-9	-4%	-9%	-20%	-25%	0%
COc1ccc(OC)c(CCNC(=O)CCCn2c(=O)c3cccn3c3ccc(F)cc32)c1	-1%	/	/	/	/	/	/	/	/	/	/
O=C(O)CC1S/C(=N/N=C/c2ccccn2)NC1=O (stereo not given)	-3%	-16%	18µM*	-4%	2	-4	15%	12%	18%	4%	8%
CCOc1ccc(NC(=O)c2ccc(NC(=O)c3ccc(NC(N)=O)cc3)cc2)cc1	3%	15%	/	/	/	/	/	/	/	/	/
COc1ccc(CN(C)CC(=O)Nc2sc3c(c2C#N)CCC3)c(OC)c1	-6%	-7%	18µM*	-1%	4	1	17%[10.4 µM]	3%	2%	11%	-6%
COc1ccc(NC(=O)c2ccc(NC(=O)c3ccncc3)cc2)cc1	5%	-7%	9%	2%	-1	-11	/	/	/	/	/
COc1cccc(CN2CCN(Cc3cc(OC)c(OC)c(OC)c3)CC2)c1OC	1%	20%	13µM*	-1%	-2	-3	?	-14%	-8%	3%	-11%
CC(C(=O)Nc1ccccc1C(F)(F)F)N1CCN(C)CC1 (stereo not given)	3%	-4%	16µM*	3%	0	/	-7%[10.4 µM]	9%	4%	-3%	13%
CC(C)(C)c1ccc(OCC(O)CN2CCN(C(=O)c3ccccc3)CC2)cc1 (stereo not given)	13%	-2%	14µM*	2%	-3	-4	-12%	-17%	-8%	-13%	-2%
CCc1nnc(NC(=O)CSc2ccc(-c3ccco3)nn2)s1	0%	-6%	?	21%	9	17	/	/	/	/	/
COc1ccccc1NS(=O)(=O)c1cc(NC(=O)c2sccc2C)ccc1N1CCCC1	?	-10%	14µM*	0%	1	50	-12%[10.4 µM]	-18%	?	?	?
CCN1CCN(Cc2cccc(Oc3ccccc3)c2)CC1	-12%	0%	?	-7%	-2	-8	/	/	/	/	/
Cc1c(NC(=S)NC(=O)c2cccc(Cl)c2)c(=O)n(-c2ccccc2)n1C	2%	9%	13µM*	-1%	-1	-4	24%	16%	3%	12%	10%
CCOc1ccc(S(=O)(=O)NCCc2csc(-c3ccc(Cl)cc3)n2)cc1	0%	/	/	/	/	/	/	/	/	/	/
COc1cccc(CN2CCN(Cc3cccc(Oc4ccccc4)c3)CC2)c1OC	8%	5%	16µM*	3%	2	-4	-25%	?	1%	-5%	5%
Cn1c(/C=N/O)nc2ccccc21	1%	0%	?	-1%	12	19	/	/	/	/	/
COc1ccc(CC(=O)NCc2cccs2)cc1OC	-3%	-7%	2%	10%	-2	-16	/	/	/	/	/
Cc1ccccc1NC(=O)C(Cc1ccccc1)N1Cc2ccccc2C1=O (stereo not given)	1%	/	/	/	/	/	/	/	/	/	/
Cn1c(SCC(=O)c2ccccc2)nnc1-c1cnccn1	?	-13%	20µM*	-10%	27*	59	17%	-4%	8%	2%	6%
NC(=S)NNc1c(F)c(F)c(F)c(F)c1F	-2%	?	16µM*	-1%	6	-6	-1%[10.4 µM]	-12%	-11%	5%	1%
O=S(=O)(c1ccccc1)c1nnn2c1nc(NCc1ccccc1)c1sccc12	-4%	/	/	/	/	/	/	/	/	/	/
CCOC(=O)c1c(C)c(-c2ccccc2)n(CC(=O)NCc2ccccc2)c1C	-1%	/	/	/	/	/	/	/	/	/	/
COc1cc(NC(=O)CSc2nc3ccccc3cc2Cc2ccccc2)cc(OC)c1	-3%	12%	-12%	-6%	-1	-9	/	/	/	/	/
COc1ccccc1N1CCN(CC(=O)c2ccc(F)cc2)CC1	-3%	-2%	16µM*	-2%	2	6	-24%	7%	-18%	3%	5%
COc1ccc(CNC(=O)C(CC(C)C)N2Cc3ccccc3C2=O)cc1 (stereo not given)	4%	/	/	/	/	/	/	/	/	/	/
CCCCC(=O)N/N=C/c1c(O)n(-c2cccc3ccccc23)c(=O)[nH]c1=O	-1%	10%	16µM*	2%	-1	3	90%	6%	9%	-9%	2%
COc1ccc(CN2CCN(Cc3ccccc3F)CC2)cc1OC	17%	7%	16µM*	1%	-1	-4	0%	9%	-7%	7%	-16%
O=C(CCN1C(=O)C2C3C=CC(C3)C2C1=O)Nc1ccccn1 (stereo not given)	-9%	14%	4%	5%	-2	38	/	/	/	/	/
COc1ccc(NC(=O)NCc2ccc3c(c2)OCO3)cc1OC	-6%	-8%	-4%	-4%	-2	17	/	/	/	/	/
Cc1nn(-c2ccccc2)c(C)c1/C=N/NC(=O)CSc1nnc(-c2ccccc2)n1-c1ccc(Cl)cc1	3%	7%	23%	-5%	3	-16	/	/	/	/	/
